# Assay outcomes (PubChem BioAssay)
# Most compounds without a hit are left out; they make up all but 21% or so of the library.
# Pf growth 48h = P. falciparum growth inhibition at 48 hours (one generation) | P. falciparum luciferase growth in erythrocytes, 48 h | Potency, µM (titrated, usually from 28.7 µM), hits mostly inhibitors | 310,000 tested, 5.9% active | AID 504832; active = well fitted inhibition curve with a large enough effect; inconclusive = small, poorly fitted or top-dose-only effect, or another doubt; inactive = no such curve, though single readings can be large or run the other way
#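 Erythrocytes infected with P. falciparum carrying an integrated firefly luciferase reporter (2% hematocrit, 0.1% parasitemia final) were exposed to compounds in RPMI 1640 with 0.5% Albumax at 37 C, 5% CO2. Growth inhibition was scored as reduced luminescence.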
# Cycloheximide cs = counter-screen hit for Shiga toxin inhibitors, cycloheximide. cell reporter, cycloheximide protein synthesis inhibition counterscreen. max response, %. 300,000 tested, 12% active. AID 2314; in the data active = max response mostly above about 13%, no sharp cut-off; inactive = mostly below about 14%; also: read at 38.3 µM for the half of the compounds with a filed dose
# Pf growth 96h = inhibits malaria parasite growth, 96 h | P. falciparum luciferase reporter growth, 96 h | Potency, µM (doses to about 28.7 µM), usual class: inhibitors | 320,000 tested, 6.9% active | AID 504834; active = well fitted inhibition curve with a large enough effect; inconclusive = small, poorly fitted or top-dose-only effect, or another doubt; inactive = no such curve, though single readings can be large or run the other way
#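 Plates of compound plus infected erythrocytes (2% hematocrit, 0.05% parasitemia final) incubate 96 hours, 37 C, 5% CO2. Detection reagent added; reduced luminescence from the parasites' luciferase reporter flags inhibition.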
# NS1 function inh = influenza NS1 inhibition; 270,000 tested, 0.4% active; Potency, µM (series often up to 46.1 µM); AID 2326; also: actives are rising curves; nearly all actives have a fitted effect of over 50% in size
#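 Read-out: OD600 growth recovery of NS1-expressing budding yeast. Cells grown overnight at 30C in -URA glucose medium, washed, resuspended and diluted 1:100 in 2% galactose assay medium, pH 6.0. Same strain lacking NS1 served as positive control.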
# SARS PLP yeast = SARS-CoV PLP inhibition in yeast; S. cerevisiae expressing SARS-CoV PLpro, growth rescue; 330,000 tested, 0.19% active; Potency, µM (series often up to 32.9 µM), hits mostly activators; also: nearly all actives have a fitted effect of over 55% in size
# Shiga inhibitor = inhibitors of Shiga toxin in Vero cells; Vero cells, Shiga toxin protein synthesis inhibition reporter; inhibition, % at 38.7 µM; 290,000 tested, 9.2% active; AID 2315; in the data active = inhibition mostly above about 28%, no sharp cut-off; inactive = mostly below about 43%
# Numbers stand for hits; n = inactive; u = inconclusive; x = no result shown; [ ] = remark or other dose. Unless noted, calls follow the shape of the full dose curve.
SMILES,Pf growth 48h,Cycloheximide cs,Pf growth 96h,NS1 function inh,SARS PLP yeast,Shiga inhibitor
O=C(Nc1nc(-c2cccc(Br)c2)cs1)Oc1ccccc1,n,n,n,n,n,n
Cc1onc(-c2ccccc2Cl)c1C(=O)Nc1nnc(-c2ccc(Br)cc2)s1,n,21.8,n,u,n,n
CCc1ccccc1NC(=O)CNC(=O)c1ccc(-n2cncn2)c([N+](=O)[O-])c1,u,x,n,x,n,x
CCOC(=O)[C@@H]1[C@H]2COc3ccccc3[C@H]2N2C(=O)N(c3cccc(Cl)c3)C(=O)[C@@]12C,n,n,u,n,n,n
CC(C)C(NS(=O)(=O)c1ccc2c(c1)OCCCO2)C(=O)O (configuration not stated),n,n,n,n,n,n
CCOc1ccc(OCc2ccc(C(=O)O)o2)cc1,n,33,u,n,n,60
Cc1cccc(NC(=O)CN2C(=O)N/C(=C\c3ccc(-c4cccc(C(=O)O)c4)o3)C2=O)c1,n,54.4,n,n,n,174.4
COc1ccc(CCNS(=O)(=O)c2ccc3c(c2)NC(=O)CCS3)cc1OC,u,n,u,n,n,n
O=c1[nH]c(=S)[nH]c(O)c1N=Nc1ccc2c(c1)OCO2,n,23,n,x,n,46
Cn1c(=O)c(-c2ccccc2N)nc2ccccc21,n,n,n,n,n,36.6
Cc1ccc(C)c(OCc2cc(C(=O)N(C)Cc3nccn3C)no2)c1,n,n,n,n,n,n
O=P(OC1CCCCC1)(OC1CCCCC1)C(O)c1ccccc1 (configuration not stated),x,n,n,n,n,n
Cc1cccc(C(=O)NC(=S)Nc2ccc3[nH]c(=O)[nH]c3c2)c1,n,16,n,n,n,n
COc1ccc(/C=N/NC(=O)C(=O)N2CCCC2)cc1,n,36,u,n,n,n
O=C(Nc1ccccc1N1CCCC1)C1CCN(S(=O)(=O)c2cccc(C(F)(F)F)c2)CC1,11.7µM,x,10.4µM,x,n,x
CC(=O)c1c(CC(=O)O)[nH]n(-c2nc3ccccc3s2)c1=O,x,n,n,n,n,n
CCC(=O)Nc1cc(-c2nn3c(C)nnc3s2)ccc1C,n,n,n,n,n,n
CCC(Sc1nnnn1C)C(=O)Nc1ccc(C(C)=O)cc1 (configuration not stated),n,23.3,x,n,n,114.8
Cn1c(-c2cc3ccccc3oc2=O)nc2ccccc21,n,40,n,n,n,104
CCc1nc2ccccc2c(=O)n1CCCCn1c(CC)nc2ccccc2c1=O,x,x,x,n,x,x
CSCC[C@H](NC(=O)[C@H]1N2C(=O)c3ccccc3C2SC1(C)C)C(=O)NCc1ccncc1 (some centres not stated),u,n,u,n,n,n
O=C(OCc1ccc(Br)cc1)c1cccc(S(=O)(=O)N2CCCC2)c1,u,x,10µM,x,n,x
O=C(/C=C/c1ccc(/C=C/C(=O)Nc2ccc(C3=NCCN3)cc2)cc1)Nc1ccc(C2=NCCN2)cc1,x,n,x,x,x,n
Cc1cccc(C)c1NC(=O)CCCSc1nnc(-c2ccc(Cl)cc2)n1-c1ccccc1,n,n,u,n,n,n
CCc1cc(-c2n[nH]c(CCC(=O)O)c2-c2nc3ccccc3n2C)c(O)cc1O,n,n,u,x,n,n
SMILES,Pf growth 48h,Cycloheximide cs,Pf growth 96h,NS1 function inh,SARS PLP yeast,Shiga inhibitor
COc1ccc(/C=C2\CCn3c2nc2cc(C(=O)O)ccc2c3=O)cc1O,n,n,13µM,u,n,n
CCC(=O)c1ccc(OCC(=O)OCC(=O)N2c3ccccc3CC2C)cc1 (configuration not stated),n,x,n,x,u,x
C=CCN(c1ccc(F)cc1)S(=O)(=O)c1cc(C(=O)NC2CCC(O)CC2)ccc1Cl (configuration not stated),u,x,5.2µM,x,n,x
Cc1ccc2cc(CN(CCCO)S(=O)(=O)c3cccc4nsnc34)c(=O)[nH]c2c1,x,n,4.1µM,u,n,n
CCOc1ccc(-c2[nH]nc3c2C(c2ccc4c(c2)OCO4)C(C#N)=C(N)O3)cc1OC (configuration not stated),n,n,13.1µM,n,n,n
CC12CCC(C(=O)N3CCN(Cc4ccccc4)CC3)(OC1=O)C2(C)C (configuration not stated),x,n,x,n,n,n
COc1ccc(O)c(-c2cc(-c3cccs3)[nH]n2)c1,u,43,u,n,n,155
CCOC(=O)c1c(C)[nH]c(C)c1C(=O)CN1C(=O)NC2(CCC(C)CC2)C1=O (configuration not stated),u,n,x,n,n,n
COC(=O)Cc1[nH]n(-c2nc3ccccc3s2)c(=O)c1C(C)=O,n,17,x,n,n,n
CCN(C(=O)CSc1nc(C)c(C)c(C)n1)C1CCS(=O)(=O)C1 (configuration not stated),x,x,x,x,n,x
CCCCOc1ccc(Cc2c(Cl)nc(SC)nc2N2CCOCC2)cc1,13µM,n,n,n,n,n
CCCN1CCC(NC(=S)Nc2cccc(Cl)c2Cl)CC1,n,n,u,x,n,n
O=C(c1cc(COc2cccc(C(F)(F)F)c2)on1)N1CCC(c2ccncc2)CC1,n,n,u,n,n,n
CCOC(=O)c1ccc2c(c1)n(CC)c(/C=C/Nc1ccccc1)[n+]2CC,u,n,u,n,n,n
COc1cc(-c2nc3ccccn3c2/N=C/c2cc(OC)c(O)cc2Cl)ccc1O,n,30,n,x,n,22
O=C(/C=C/c1ccco1)Nc1ccccc1N1CCCC1,n[5.75 µM],11.9,u,x,n,n
CCc1ccc(C2c3[nH]c4ccccc4c3CCN2C(=O)CN2CCN(CC)CC2)cc1 (configuration not stated),10µM,n,u,n,n,n
Cc1onc(-c2ccccc2)c1C(=O)NCc1ccccc1F,n,n,n,n,n,n
CCC(c1n[nH]c(=S)n1-c1ccccc1)N(C)C (configuration not stated),n,n,n,n,n,n
O=C(CN1CCN(c2ccc(O)cc2)CC1)NC(=O)NCc1ccco1,n,n,u,n,n,n
CC(CN1CCOCC1)OC(=O)/C=C/c1ccccc1 (configuration not stated),n,44,n,n,n,84
O=C1C(=O)c2ccccc2C([O-])=C1[n+]1ccccc1,3.7µM,n,7.4µM,n,n,n
O=C(CNC(=O)c1cccs1)OCC(=O)c1ccc([N+](=O)[O-])cc1,n,n,n,n,n,n
CCCNC(=O)NC1CCCc2ccccc21 (configuration not stated),n,n,n,n,n,n
COC(=O)c1ccccc1NC1=C/C(=N\S(=O)(=O)c2ccc(C(=O)O)cc2)c2ccccc2C1=O,1.5µM,n,n,n,n,n
C=CCn1c(=O)c(C(=O)NC2CC2)c(O)c2cc(OC)c(OC)cc21,n,n,11.7µM,n,n,n
CCOC(=O)C1CCCN(c2c(Nc3ccc(C)c(C)c3)c(=O)c2=O)C1 (configuration not stated),8.3µM,n,n,n,n,n
CCn1c(SCC(=O)N/N=C(\C)c2ccncc2)nnc1-c1ccccc1,n,n,n,n,n,n
Cn1c(CCNS(=O)(=O)c2ccccc2)nnc1SCc1cccnc1,n,n,n,n,n,n
